# Results from ChEMBL document CHEMBL1201862, “PubChem BioAssay data set” (2004).
# Screen size: about 130,000 compounds; about 1,200 (0.92%) were called active. Another 3% or so got no clear call; they are omitted. The calls are words filed in the database; no cut-off is given here. Shown is part of a subset that was picked to be rich in actives.
# Biological target: Cellular tumor antigen p53 (Homo sapiens) (UniProt P04637)
# Assay: qHTS Screen for Compounds that Selectively Target Cancer Cells with p53 Mutations: Cytotoxicity of p53ts Cells at the Permissive Temperature. [Related pubchem assays: 902 ]
# Assay type: functional
# Sequence of Cellular tumor antigen p53 (Homo sapiens) (P04637 whole entry, looked up): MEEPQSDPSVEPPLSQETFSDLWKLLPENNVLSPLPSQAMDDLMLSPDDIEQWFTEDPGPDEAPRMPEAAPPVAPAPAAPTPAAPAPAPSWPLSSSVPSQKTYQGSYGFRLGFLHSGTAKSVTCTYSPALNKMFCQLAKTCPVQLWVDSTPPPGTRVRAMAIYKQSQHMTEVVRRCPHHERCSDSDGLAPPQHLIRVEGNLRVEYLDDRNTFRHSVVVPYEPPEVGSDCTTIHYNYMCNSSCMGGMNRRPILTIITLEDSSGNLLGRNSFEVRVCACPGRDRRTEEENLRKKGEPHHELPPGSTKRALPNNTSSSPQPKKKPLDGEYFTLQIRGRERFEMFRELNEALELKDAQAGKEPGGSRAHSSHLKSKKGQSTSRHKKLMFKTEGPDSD
row,Structure (SMILES),Potency
1,COc1ccccc1/C=C/C(=O)c1cccs1,10 µM (active)
2,O=C(/C=C/c1ccc(Cl)cc1)c1cccs1,15.8 µM (active)
